A short description of assay [1]: A CellTox Green Cytotoxicity Assay to monitor cytotoxicity in HEK293 cells - 32 hour (AID 1224881). Also: nearly all actives have a fitted effect of over 40% in size. In a few lines:
(§1)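 Fluorescence intensity, read at 0, 8, 16, 24, 32 and 40 h of compound treatment, reflected dye binding to DNA of dead HEK293 cells; compounds (23 nL, DMSO) were added 5 h after plating cells with reagent.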

Assay [2] can be described thus: A CellTox Green Cytotoxicity Assay to monitor cytotoxicity in HepG2 cells - 0 hour (AID 1224882). Also: nearly all actives have a fitted effect of over 35% in size. In a few lines:
(§2)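 Using 1536-well format, dye-containing HepG2 suspension was seeded, allowed 5 h at 37 C/5% CO2, dosed by pintool with compounds, positive and negative controls, and imaged for fluorescence across 40 h.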

A short description of assay [3]: A CellTox Green Cytotoxicity Assay to monitor cytotoxicity in HepG2 cells - 32 hour (AID 1224883). Also: nearly all actives have a fitted effect of over 50% in size. The essentials: as §2
A short description of assay [4]: A CellTox Green Cytotoxicity Assay to monitor cytotoxicity in HEK293 cells - 8 hour (AID 1224884). Also: nearly all actives have a fitted effect of over 35% in size. Also: potency is read from the fitted curve at half-maximal effect. In a few lines: as §1
Assay [5] in a line: qHTS RealTime-Glo MT Cell Viability Assay in HepG2 cells - 16 hour (AID 1224885). Also: nearly all actives have a fitted effect of over 50% in size. The essentials: (§3)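 Real-time, nonlytic viability: 600 HepG2 cells/well mixed with NanoLuc enzyme plus prosubstrate; 5 h settle, compound (DMSO) added by pintool; luminescence monitored over 40 h at 37 C.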
Assay [6] is described as follows: qHTS RealTime-Glo MT Cell Viability Assay in HEK293 cells - 24 hour (AID 1224886). Also: top concentration of the series differs between compounds; nearly all actives have a fitted effect of over 50% in size. The essentials: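 Cells + reagent dispensed (600 cells/well, HEK293) → 5 h at 37 C/5% CO2 → 23 nL compound in DMSO pinned → 40 h at 37 C → luminescence read at 0, 8, 16, 24, 32, 40 h.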
(In general: Quantitative high-throughput screening tests each substance at several concentrations.)

Assay [7] can be described thus: qHTS RealTime-Glo MT Cell Viability Assay in HEK293 cells - 8 hour (AID 1224887). Also: top concentration of the series differs between compounds; nearly all actives have a fitted effect of over 50% in size. In a few lines:
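Viable HEK293 cells reduce a cell-permeant prosubstrate; the product diffuses out and is consumed by NanoLuc in the medium to give light. Compounds went in after a 5 h incubation and plates were read over the treatment course.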

Assay [8] can be described thus: A CellTox Green Cytotoxicity Assay to monitor cytotoxicity in HEK293 cells - 16 hour (AID 1224888). Also: nearly all actives have a fitted effect of over 35% in size. In a few lines: as §1
A short description of assay [9]: qHTS RealTime-Glo MT Cell Viability Assay in HepG2 cells - 0 hour (AID 1224889). Also: nearly all actives have a fitted effect of over 50% in size. The essentials: as §3
A short description of assay [10]: A CellTox Green Cytotoxicity Assay to monitor cytotoxicity in HepG2 cells - 8 hour (AID 1224890). Also: nearly all actives have a fitted effect of over 45% in size. In a few lines:
as §2

Assay [11] in a line: qHTS assay to identify small molecule antagonists of the estrogen receptor alpha (ER-alpha) signaling pathway using the BG1 cell line in the presence of 0.1 nM 17-beta-estradiol - cell viability counter screen (AID 1259241). Also: nearly all actives have a fitted effect of over 40% in size. In a few lines:
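Cytotoxicity counter-screen: live-cell protease activity measured by fluorescence (30 min reagent step) in the same wells. Cells were VM7Luc4E2 with endogenous ER-alpha and ERE-driven luciferase, treated 22 hr at 37C alongside 0.1 nM 17beta-estradiol final.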

Assay [12] can be described thus: qHTS assay to identify small molecule antagonists of the androgen receptor (AR) signaling pathway using the MDA cell line in the presence of 0.5 nM R1881 - cell viability counter screen (AID 1259242). Also: nearly all actives have a fitted effect of over 45% in size. In a few lines:
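Viability of MDA-kb2 cells was multiplexed with the luciferase AR readout; after 16 hr with compounds and R1881 at 0.5 nM final, CellTiter-Fluor fluorescence was recorded.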

A short description of assay [13]: qHTS assay to identify small molecule HDAC inhibitors (AID 1259364). Also: potency is read from the fitted curve at half-maximal effect.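 Also: wild-type HCT-116 cells with endogenous class I/II HDAC activity; nearly all actives have a fitted effect of over 45% in size.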 In a few lines:
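Read-out: luminescence of HDAC-Glo I/II reagent, 30 min RT, reflecting class I/II deacetylase activity in whole HCT-116 cells pre-exposed 2 h to DMSO-dissolved compounds.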

Assay [14] can be described thus: qHTS assay to identify small molecule agonists of the sonic hedgehog signaling (Shh) pathway - cell viability counter screen (AID 1259366). Also: nearly all actives have a fitted effect of over 50% in size. In a few lines: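 Cytotoxicity counter screen: CellTiter-Fluor reagent added after 23 h compound exposure, then 1 h at 37C and fluorescence read. Cells were 3T3 Gli1-Luc, seeded 2,000 per well and dosed 4 h post-plating.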
A short description of assay [15]: qHTS assay to identify small molecule antagonists of the sonic hedgehog signaling (Shh) pathway - cell viability counter screen (AID 1259367). Also: nearly all actives have a fitted effect of over 55% in size. In a few lines: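 Seed 3T3 Gli1-Luc cells at 2,000 per well; incubate 4 hr; add compound in DMSO, then conditioned medium; incubate at 37C with 5% CO2; add CellTiter-Fluor after 23 hr; read fluorescence 1 hr later.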
Assay [16] is described as follows: qHTS assay to identify small molecule agonists of the sonic hedgehog signaling (Shh) pathway (AID 1259368; calls by dose curve;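 also: NIH/3T3-derived 3T3Gli1-Luc cells carrying a stable Gli1-driven firefly luciferase reporter; series mostly up to about 92 µM; nearly all actives have a fitted effect of over 15% in size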). In a few lines:
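A Gli1 transcriptional response element controlled firefly luciferase in 3T3Gli1-Luc cells. Compounds and a positive control were added 4 hr after plating, and cells were incubated a further 24 hr at 37 C before luminescence detection.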

Assay [17] is described as follows: qHTS assay to identify small molecule HDAC inhibitors - cell viability counter screen (AID 1259365). In a few lines:
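CellTiter-Glo luminescence (30 min, room temperature) reported viability after a 2 h compound exposure at 37 C. Cells: wild-type HCT-116, 1,500 per well, seeded the night before.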

Records with an inconclusive call do not appear. Active and inactive are the calls of the source. Unless noted, calls follow the shape of the dose curve; as a rule, active = well fitted curve in the direction sought with a large enough effect in the repeat runs; inconclusive = weak or mixed curves; inactive = no such curve, though single readings can be large; an effect the other way counts as inactive or inconclusive.

For the compound `CC(C)(C)OOC(C)(C)CCC(C)(C)OOC(C)(C)C`, the Potency entry in assay [1], in assay [2], in [3], in [4], in assay [5] and in assay [6] was “inactive” throughout. Also, the Potency result in [7], in assay [8], in [10], in assay [11], in assay [12] and in assay [13] was “inactive” throughout. Moreover, the Potency result in [14], in assay [15] and in assay [16] was “inactive” in each case. In addition, in assay [9], the compound was called inactive.

With `OC[P+](CO)(CO)CO`, the Potency entry in assay [1], in assay [2], in assay [3], in assay [4], in assay [5] and in [6] was “inactive” throughout. Further, the Potency entry in assay [7], in [8], in assay [10], in assay [11], in assay [12] and in assay [13] was “inactive” each time. For the same compound, the Potency result in assay [17], in assay [14], in assay [15] and in [16] was “inactive” throughout. The compound was called inactive in [9].

As for `C=CCSSCC=C`, the Potency entry in assay [1], in [2], in [3], in assay [5], in [6] and in assay [7] was “inactive” throughout. Also, the Potency result in assay [8], in [10], in [11], in assay [12], in assay [13] and in assay [17] was “inactive” throughout. Moreover, the Potency entry in assay [14], in [15] and in [16] was “inactive” throughout. Also, in assay [4], the Potency was 54.9 µM (active). Also, the outcome in assay [9] was inactive.

On to `SCc1ccccc1`, for which the Potency entry in [1], in assay [2], in assay [3], in assay [4], in assay [5] and in assay [6] was “inactive” in each case. Besides, the Potency result in assay [7], in assay [8], in assay [10], in assay [11], in assay [12] and in assay [13] was “inactive” throughout. Moreover, the Potency entry in assay [17], in [14], in assay [15] and in [16] was “inactive” throughout. Besides, the call in assay [9] was inactive.

Regarding `CC(C)(C#N)C(C)(C)C#N`, the Potency result in [1], in assay [2], in [3], in assay [4], in assay [5] and in assay [6] was “inactive” in each case. Also, the Potency entry in assay [7], in [8], in assay [10], in assay [11], in assay [12] and in assay [13] was “inactive” in each case. Moreover, the Potency entry in [17], in [14], in [15] and in [16] was “inactive” each time. Besides, in assay [9], the outcome was inactive.

Take `COc1ccc(C(O)(c2cncnc2)C2CC2)cc1` (centres undefined): the Potency result in assay [1], in assay [2], in assay [3], in assay [4], in assay [5] and in [6] was “inactive” each time. The Potency entry in assay [7], in [8], in assay [10], in assay [11], in [12] and in assay [13] was “inactive” throughout. In addition, the Potency entry in assay [17], in [14], in assay [15] and in [16] was “inactive” each time. For the same compound, the compound was classed as inactive in assay [9].

Regarding `COC1=CC(=O)O[C@@H](/C=C/c2ccc3c(c2)OCO3)C1`, the Potency result in assay [1], in [2], in assay [3], in assay [4], in assay [5] and in assay [6] was “inactive” each time. The Potency result in [7], in [8], in assay [10], in assay [11], in assay [12] and in [17] was “inactive” in each case. Also, the Potency entry in assay [14], in assay [15] and in assay [16] was “inactive” throughout. The compound was called inactive in [9]. In addition, the Potency in [13] was 23.3 µM (active).

`CC(C)c1ccc(OP(=O)(Oc2ccc(C(C)C)cc2)Oc2ccc(C(C)C)cc2)cc1`: the Potency result in assay [1], in assay [2], in [3], in [4], in assay [5] and in assay [6] was “inactive” in each case. Moreover, the Potency result in [7], in [8], in assay [10], in assay [11], in assay [12] and in assay [13] was “inactive” throughout. Besides, the Potency result in [14], in assay [15] and in assay [16] was “inactive” each time. Further, the outcome in [9] was inactive.

For the origin of these results see PubChem BioAssay (Tox21).
